SW480 rerep – induces DNA re-replication in SW480 colon adenocarcinoma cells; SW480 DNA re-replication, Hoechst DNA content imaging, 48 h; Potency, µM (series often up to 46.1 µM), most hits filed as activators; hit rate 1.8% among 340,000; note: nearly all actives have a fitted effect of over 55% in size
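SW480 cells exposed to compounds for 48 hr at 37 C, 5% CO2, then Hoechst-stained 40 min. Nuclear DNA content imaged by fluorescence scanning (405 nm excitation, 500-530 nm emission); re-replication scored as increased high-intensity nuclei.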
uPA surface inh – cell surface uPA generation inhibition; cell surface uPA generation assay, qHTS; Potency, µM (doses to about 38.3 µM), actives largely listed as inhibitors; hit rate 0.31% among 330,000; AID 540303; active = well fitted inhibition curve with a large enough effect; inconclusive = small, poorly fitted or top-dose-only effect; inactive = no such curve, though single readings can be large or run the other way; tested in mouse RAW 264.7 cells; note: nearly all actives have a fitted effect of over 55% in size
MCF10A rereplic – DNA re-replication induction in MCF 10a cells | MCF 10A DNA re-replication, Hoechst nuclear intensity, 48 h | hit rate 2.9% among 350,000 | Potency, µM (top dose mostly 46.1 µM), most hits filed as activators; note: nearly all actives have a fitted effect of over 50% in size
Giardia kill – Giardia lamblia killing; Giardia lamblia trophozoite viability; activity change, % at 7.66 µM, hits read low; hit rate 0.15% among 340,000; AID 540267; in the data active = activity change below about -80%; inconclusive = between about -30% and that limit;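 note: parasites exposed to compound for two days anaerobically before the ATP read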
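Viability, read as ATP luminescence: trophozoites at 100 cells/well, compound added, 48 hrs anaerobic at 37 deg C, then 15-30 min room-temperature development before reading.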
A number is an active result; – = inactive; ? = inconclusive; · = no result given; [ ] = remark or other dose. Compounds with a hit are over-represented: about 4.3% of the library has one in this group of screens. Unless noted, calls come from the whole dose curve; as a rule, active = well fitted activation curve with a large enough effect; inconclusive = small, poorly fitted or top-dose-only effect; inactive = no such curve, though single readings can be large or run the other way.

SMILES	SW480 rerep	uPA surface inh	MCF10A rereplic	Giardia kill
O=C1CC(N2CCN(S(=O)(=O)c3ccccc3F)CC2)C(=O)N1c1ccccc1F (stereo unspecified)	–	–	–	–
COc1ccc(C2Nc3ccccc3C(=O)N2Cc2ccccc2)cc1COc1ccc([N+](=O)[O-])cc1 (stereo unspecified)	·	·	·	–
CSCCC(NC(=O)COc1ccccc1)C(=O)NCC1COc2ccccc2O1 (stereo unspecified)	–	–	–	–
COc1ccc(C2=Nc3ccccc3C2(O)CCN2C(=O)c3ccccc3C2=O)cc1 (stereo unspecified)	–	–	–	–
CCCCOC(=O)c1ccc(N)cc1	–	–	?	–
CN(C)CCOC1c2ccccc2CCc2ccc3ccccc3c21 (stereo unspecified)	–	–	–	–
O=C(NCCN1C(=O)S/C(=C\c2ccc(OC(F)F)cc2)C1=O)[C@@H]1CCCN1C(=O)c1cccs1	–	–	–	–
O=C(O)C(c1ccccc1)N1C(=O)/C(=C/c2cccs2)SC1=S (stereo unspecified)	–	–	–	–
Cc1ccc(OCC(=O)N2N=C(C(F)(F)F)CC2(O)C(C)(C)C)cc1C (stereo unspecified)	?	–	8.2µM	–
Cc1cc2c(c(C)c1Cl)C(c1ccc3c(c1)OCO3)CC(c1ccccc1)O2 (stereo unspecified)	·	·	·	–
CCCC(=O)Nc1nc2ccc(S(=O)(=O)N3CCCCC3)cc2s1	3.66µM	?	?	–
Cc1ccc(C(C)C)c(OCC(O)CNC2CCCC2)c1 (stereo unspecified)	–	?	–	–
COc1cc(/C=N/NC(=O)C23CC4CC(CC(C4)C2)C3)cc(Br)c1O	?	–	–	–
CSc1ccc(/C=N/NC(=O)c2ccccc2Cl)cc1	?	–	23µM	–
CCCCC(=O)/C=C/n1c(=S)oc2ccccc21	6.5µM	–	2.9µM	–
Cc1ccc2nc(C)c(C(=O)NN=C3CCCCCC3)n2c1	?	4.5µM	?	–
C=CCN1c2ccccc2[C@]23C[C@@H](C(=O)OC)N(C(=O)c4cc(C)oc4C)C2=NC(C(=O)OC)=C(C(=O)OC)[C@H]13	–	5.6µM	–	–
CCOc1ccc(-c2[nH]ncc2-c2ccc(OC)c(OC)c2)c(O)c1	2.6µM	·	?	–
Cc1ccc(-c2ccc(SCC(=O)c3ccccc3)nn2)cc1	–	–	?	?
Cc1ccc(SCc2c(-c3ccccc3)nn(C)c2Cl)cc1	–	–	8.2µM	–
O=C(N1CCN(c2ccccn2)CC1)N1c2ccccc2Sc2ccccc21	0.65µM	·	?	–
CCc1ccccc1NC(=O)CN1CCN(C(=O)CNC(=O)c2ccc(-c3ccccc3)cc2)CC1	–	3.2µM	5.8µM	–
NC1=NN=C(N2N=C(c3ccc(Br)cc3)CC2(O)C(F)(F)F)n2ncnc2C1 (stereo unspecified)	–	·	–	–
Nc1nc(-c2ccccc2)c(C(=O)Nc2ccccc2)s1	–	–	–	–
CC(C)C(=O)Nc1nnc(Cc2c[nH]c3ccccc23)s1	?	–	8.2µM	–
SMILES	SW480 rerep	uPA surface inh	MCF10A rereplic	Giardia kill
NC(=O)c1ccccc1NC(=S)NC(=O)CCc1ccccc1	3.3µM	–	5.8µM	–
Cc1ccc(C(=O)CSc2nnc3c4ccccc4nc(C(C)(C)C)n23)cc1	13µM	–	6.5µM	–
CCOc1ccc(CN(CC)C(=O)Cc2c[nH]c3ccccc23)cc1OC	–	–	–	–
O=C(NCCN1C(=O)S/C(=C\c2ccc(OC(F)F)cc2)C1=O)C1=COCCO1	21µM	–	18µM	–
c1ccc(OCCOCCN2CCN(C(c3ccccc3)c3ccccc3)CC2)cc1	8.2µM	–	?	–
COc1ccc2ccccc2c1/C=N\NC(=O)c1cccnc1	3.66µM	–	18.4µM	–
COc1ccccc1N1CCN(CC(=O)Nc2cc(F)ccc2C)CC1	?	–	–	–
O=C(C1=C[C@H](c2csc3ccccc23)C[C@H](OCc2ccc(CO)cc2)O1)N1CCCCCCC1	–	–	23.1µM	–
O=C(/C=C\c1cccs1)c1c(O)ccc2ccc(=O)oc12	–	–	21µM	–
O=C1CSC(c2cn(-c3ccccc3)nc2-c2ccccc2)N1Cc1ccco1 (stereo unspecified)	–	–	21µM	–
CCc1ccc(S(=O)(=O)/N=C2\C=C(Nc3ccc(O)cc3)C(=O)c3ccccc32)cc1	5.8µM	–	3.66µM	–
CCSC1=C(C#N)C2(CCCCC2)C(C#N)=C(N)N1	–	–	–	–
CCOC(=O)N1CCN(Cc2nc3cc([N+](=O)[O-])ccc3n2C)CC1	–	–	–	–
N#CCSc1nc2c(c(C3CC=CCC3)c1C#N)CCC2 (stereo unspecified)	–	–	21µM	–
CCCN1CNc2c(c(=O)[nH]c(=S)n2CCc2cccc(OC)c2)C1	·	·	·	–
COc1ccc2c(c1)O[C@H](c1ccc3c(c1)OCO3)[C@@H](OC(=O)Nc1cc(OC)c(OC)c(OC)c1)C2=O	12µM	·	?	·
COc1ccccc1CN(C)C(=O)c1cc(-c2cccs2)nc2ccccc12	–	–	18µM	–
Cc1ccccc1/C=C/c1nc2ccccc2c(=O)[nH]1	?	–	18µM	?
Cc1ccc(C(=O)CSc2nc(-c3ccccc3)ccc2C#N)cc1	?	–	3.7µM	–
CC(C)N(C(=O)CSc1nnc(Cc2csc(Nc3ccccc3)n2)o1)C(C)C	?	–	–	–
OC(CNc1ccnc2cc(Cl)ccc12)CNC1CCCCC1 (stereo unspecified)	23µM	–	?	–
COc1cccc2c1C(CCCC(=O)O)CCC2 (stereo unspecified)	–	–	–	–
CCN(Cc1nc2cc(Cl)ccc2c(=O)[nH]1)C(=O)c1cc(C2CC2)nn1-c1ccccc1	–	–	16µM	–
CC(C)(C)NC(=O)CSc1nc(Cc2ccccc2)nc2ccccc12	–	–	0.65µM	–
Cc1ccc(C(C)C)c(OCC(O)CN(C)Cc2ccccc2)c1 (stereo unspecified)	21µM	–	?	–
SMILES	SW480 rerep	uPA surface inh	MCF10A rereplic	Giardia kill
O=Cc1ccccc1-c1cn(CN2C(=O)c3ccccc3C2=O)nn1	–	–	–	–
CC(/C=N/NC(=O)c1cc(C(C)(C)C)[nH]n1)=C\c1ccccc1	–	–	?	–
CCCCC(CC)COC(=O)CC(C(=O)OCC(CC)CCCC)S(=O)(=O)O (stereo unspecified)	–	·	?	·
C/C(=N\N1C(=O)c2ccccc2NC1c1ccccc1)c1ccccc1O (stereo unspecified)	?	–	–	–
COc1ccc(-c2cc(C(F)F)n3ncc(C(=O)N4CCCCC4)c3n2)cc1	?	–	?	–
COc1cc(C(=O)NC2CC(C)(C)CC(C)(C)C2)ccc1OC1CCN(C(C)=O)CC1	–	–	–	–
CC(C)OCCCN1C(=O)c2[nH]nc(-c3ccccc3O)c2C1c1cccc(Cl)c1 (stereo unspecified)	?	–	?	–
COc1ccccc1NC(=S)NCC1CCCCC1	9.2µM	–	?	–
CC(=C/C(=O)O)/C=C/c1ccc(Cl)o1	–	–	–	–
CCn1c(SCC(=O)Nc2ccc3c(c2)OCCO3)nnc1-c1c[nH]c2ccccc12	–	–	–	–

High-throughput results: PubChem, National Center for Advancing Translational Sciences (NCATS)
